“And” between values parts separate entries of the source, which are not always exact repeats. Identical values can stand only once. The panel holds about 83,000 compounds, 20% with a hit somewhere; the sample as a whole holds those more often.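 Single-dose data. Exposure time 48 hours. Values below 10 considered active.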 Unmarked numbers belong to inactive results. The source made the active and inactive calls.

Holding throughout (assay): NCI-60 one-dose screen, 48 h (100 = growth as untreated, 0 = no growth, -100 = all killed)
Test [1] relates to HCT-15 colon. The settings on record: 10 µM.
Test [2] deals with SNB-75 CNS. The conditions noted are these: 10 µM.
Test [3] relates to SNB-19 CNS. The conditions noted are these: 10 µM.
For test [4], the system named is U251 CNS. The settings on record: 10 µM.
In test [5] the test system is PC-3 prostate. The settings on record: 10 µM.
Test [6] relates to SK-MEL-5 melanoma. The settings on record: 10 µM.
Test [7] concerns UACC-62 melanoma.
Test [8] concerns LOX IMVI melanoma. The settings on record: 10 µM.
Test [9] concerns SK-MEL-28 melanoma. The conditions noted are these: 10 µM.
For test [10], the system named is SK-MEL-2 melanoma. The conditions noted are these: 10 µM.
The subject of test [11] is EKVX NSCLC. The conditions noted are these: 10 µM.
In test [12] the test system is SN12C renal. The settings on record: 10 µM.
For test [13], the system named is UO-31 renal. The conditions noted are these: 10 µM.
Test [14] has as its system TK-10 renal.
Test [15] relates to ACHN renal. The conditions noted are these: 10 µM.
Test [16] has as its system CAKI-1 renal. The settings on record: 10 µM.
For test [17], the system named is A498 renal. The conditions noted are these: 10 µM.
The subject of test [18] is HT29 colon. The settings on record: 10 µM.
The subject of test [19] is CCRF-CEM leukemia. The settings on record: 10 µM.
Test [20] relates to MOLT-4 leukemia. The conditions noted are these: 10 µM unless noted.

`Cc1cc(O)c2c(c1O)C(=O)C13C(=C2O)C(=O)C2C(O)C1C1C(O)C3C(=O)C3=C(O)c4c(O)cc(C)c(O)c4C(=O)C321` (stereo unspecified): the growth is 16.4% in test [1]; 20% in [2]; 5.61% (active) in [3]; 12.3% in test [4]; 10.3% in test [5]; -74.9% (active) in test [6]. For the same molecule, the growth in test [7] (10 µM) was -48.1% (active); in test [8], 7.97% (active); in test [9], 9.99% (active); in test [10] it was -6.64% (active); in test [11], 44.3%; in test [12] it was 12.7%. Besides, the growth is 22.6% in test [13], 22.3% in test [14] (10 µM), 11.4% in [15] and -33.6% (active) in test [16].

Take `COc1ccc2oc(-c3ccc(Cl)cc3)c(N3CCN(C)CC3)c2c1`: the growth in [1] was 28.9%; in [2], 18.3%; in test [3] it was 48.6%; in test [4], 20.1%; in [5], 4.07% (active); in test [6], -14.8% (active). Moreover, the growth was -52.6% (active) in test [7] (10 µM); -87.5% (active) in [8]; -12.3% (active) in test [9]; -15.9% (active) in test [10]; 50.7% in test [11]; 37.2% in [12]. Besides, the growth was -5.46% (active) in [13]; -1.47% (active) in test [14] (10 µM); 4.13% (active) in test [15]; -11.6% (active) in [16]; 52.4% in test [17].

For `ClCCn1c(CCl)nc2ccc(Cl)cc21`, the growth is -31.5% (active) in test [1]; -59.8% (active) in [18]; 20.7% in test [2]; 47.9% in test [3]; -67.2% (active) in test [4]; -63.9% (active) in test [5]. Also, the growth in test [6] was -94.9% (active); in test [7] (10 µM), -79.6% (active); in test [8] it was 2.97% (active); in test [9] it was 42.8%; in test [10] it was -56% (active); in [12], -47% (active). Moreover, the growth is -82.6% (active) in test [13]; -30.6% (active) in [14] (10 µM); -68.8% (active) in [15]; -28.5% (active) in test [16]; 1.48% (active) in [17].

Consider `CCC(=O)Oc1ccc(/C=N/NC(N)=S)nc1`, for which the growth in test [1] is 65%; in test [18], 60.8%; in test [2], 41%; in test [3], 72.7%; in test [4], 27.3%; in test [5], 54.1%. For the same molecule, the growth is 31% in [6]; 7.95% (active) in test [7] (10 µM); 18.1% in test [8]; 79% in test [9]; 53.2% in test [10]; 86.3% in test [11]. Also, the growth is 32.5% in test [12]; 29.7% in [13]; 86.3% in test [14] (10 µM); 8.62% (active) in [15]; -2.02% (active) in test [16]; 52% in test [17].

On to `O=Nc1ccc(Nc2ccccc2)cc1`, for which the growth in test [1] was 81.2%; in [18] it was 95.1%; in [2] it was 80.4%; in [3], 98.3%; in test [4], 87.8%; in test [5] it was 82.8%. Besides, the growth is 87.9% in [6]; 96.9% in test [7] (10 µM); 23.5% in [8]; 120% in test [9]; 109% in test [10]; 89.2% in [11]. Moreover, the growth is 95.6% in [12]; 53.9% in test [13]; 116% in test [14] (10 µM); 41.5% in test [15]; 66.1% in test [16]; 87.2% in test [17]. In addition, in [19], the growth is 2.09% (active).

For `N#C/C(=C/N1C(=O)/C(=C/c2ccc([N+](=O)[O-])cc2)SC1=S)c1nc2ccccc2s1`, the growth in test [1] is 95.6%; in test [2], 84.5%; in test [3], 86.4%; in [4] it was 69.4%; in test [5] it was 79.7%; in test [6], 63.5%. The growth in [7] (10 µM) is 70.1%; in test [8] it was 88%; in [9], 105%; in test [10], 94.4%; in test [11] it was 82.3%; in [12], 89.3%. In addition, the growth in test [13] is 64%; in test [14] (10 µM), 96.3%; in [15], 86.5%; in [16], 97%; in test [17], 6.8% (active).

With `O=[N+]([O-])c1cc(S(=O)(=O)Nc2ccccc2)ccc1Cl`, the growth in [1] is 96.5%; in [2], 69.3%; in test [3] it was 95.5%; in test [4] it was 100%; in test [5], 94.3%; in test [6], 92.8%. Also, the growth is 84.7% in test [7] (10 µM); 77.6% in [8]; 102% in test [9]; 93.3% in [10]; 86.1% in test [11]; 95.7% in test [12]. Moreover, the growth in [13] was 76.7%; in test [14] (10 µM) it was 99.1%; in [15], 94.2%; in test [16], 77.3%; in [17], 96.8%.

On to `CN(C)c1ccc(/C=C/c2ccnc3ccccc23)cc1N`, for which the growth in [1] is 59.5%; in [2] it was 85.8%; in test [3], 80.2%; in test [4] it was 66.7%; in test [5], 60.4%; in [6], 13.6%. The growth is 63.3% in [7] (10 µM); 71.4% in test [8]; 83.8% in [9]; 67.5% in [10]; 52.5% in [11]; 70.5% in test [12]. Further, the growth in test [13] is 45.5%; in test [14] (10 µM), 74.7%; in test [15], 68.6%; in [16], 60.9%; in test [17], 62.8%.

`O=C(NC(=S)Nc1ccccn1)c1ccccc1`: the growth in [1] is 100%; in test [2], 74.8%; in test [3], 95.4%; in test [4], 94.9%; in test [5] it was 77.9%; in [6], 93.3%. The growth is 93.1% in test [7] (10 µM); 94.9% in test [8]; 152% in test [9]; 127% in [10]; 74.8% in [11]; 97.1% in test [12]. Also, the growth in test [13] is 93.9%; in test [14] (10 µM) it was 125%; in test [15], 95.1%; in test [16], 82%; in test [17] it was 70.5%.

Regarding `Cn1ncc2cc3c(Nc4ccc(Cl)cc4)cccc3nc21`, the growth in [1] is 88.1%; in [2], 97.2%; in test [3], 99.3%; in test [4] it was 81.2%; in test [5] it was 79.8%; in [6], 82.1%. For the same molecule, the growth in [7] (10 µM) was 98.6%; in test [8], 87%; in test [9], 95.8%; in test [10] it was 99.4%; in test [11] it was 76.7%; in [12], 93.7%. The growth was 62.5% in test [13]; 92.9% in test [14] (10 µM); 90.5% in test [15]; 88.6% in test [16]; 75.4% in test [17].

For the molecule `O=c1[nH]cc(/C=N\Nc2ccccc2)c(=O)[nH]1`, the growth in test [1] is 41.1%; in [2] it was 102%; in test [3], 103%; in test [4] it was 69.6%; in test [5] it was 52.1%; in test [6], 57.8%. Moreover, the growth in [7] (10 µM) was 7.82% (active); in test [8] it was 45.8%; in [9] it was 81.5%; in test [10], 46.1%; in [11], 56.4%; in test [12], 68.7%. Moreover, the growth in test [13] was 26%; in test [14] (10 µM), 78%; in test [15], 40.3%; in test [16], 41.6%; in test [17], 87.5%; in [20], 49.6%.

For the molecule `COc1ccc(N)c2c1C(=O)c1ccccc1C2=O`, the growth is 87.1% in test [1]; 95.6% in test [2]; 101% in test [3]; 97.9% in test [4]; 89.6% in test [5]; 94.3% in [7] (10 µM). The growth in [8] is 104%; in test [9], 128%; in test [10], 99.5%; in test [11], 106%; in [12], 93.9%; in [13] it was 68.5%. The growth in [14] (10 µM) is 102%; in test [15], 96.9%; in [16] it was 74%; in test [17], 93.4%.

Consider `COc1ccc2c(c1)[nH]c1c(/C=C/c3ccccc3)nccc12`, for which the growth in test [1] was 43.9%; in [2] it was 35.7%; in [3], 76.5%; in test [4] it was 70.4%; in [5] it was 42.5%; in test [6], 72.8%. The growth is 78.9% in [7] (10 µM); 63.4% in [8]; 89.5% in [10]; 62.2% in [11]; 78.7% in test [12]; 25.7% in test [13]. Further, the growth in test [14] (10 µM) is 81.2%; in [15], 61.1%; in test [16] it was 58.4%; in test [17], 71.2%.

With `CC1CCC2(C(=O)O)CCC3(C)C(=CCC4C5(C)CC(O)C(O)C(C)(CO)C5C(O)CC43C)C2C1C` (stereo unspecified), the growth in test [1] was 112%; in test [2], 91.8%; in test [3], 98.7%; in test [4], 103%; in test [5] it was 97.5%; in [6], 4.98% (active). Further, the growth was 104% in [7] (10 µM); 107% in test [8]; 104% in [10]; 113% in test [11]; 96.1% in test [12]; 92.8% in [13]. Besides, the growth was 108% in [14] (10 µM), 116% in [15] and 118% in test [16].

Take `Cc1cc(Cl)ccc1NC(=O)/C(Cl)=C1/Sc2ccccc2NC1=O`: the growth in [1] was 88.2%; in test [2], 70.8%; in test [3], 94%; in test [4] it was 94.7%; in [5] it was 78%; in test [6], 90%. For the same molecule, the growth is 74% in test [7] (10 µM); 73.6% in [8]; 125% in test [9]; 70.4% in test [11]; 106% in test [12]; 76.4% in test [13]. Also, the growth in [14] (10 µM) was 146%; in test [15], 85.4%; in test [16] it was 60.8%; in test [17], 131%.

For the molecule `COc1cc2c(cc1C[N+](C)(C)CSc1ccccc1)-c1ccccc1CC2`, the growth in [7] (100 µM) is -96.4% (active) and -92.3% (active); in test [14] (100 µM), -93.9% (active) and -97.7% (active).

With `O=C1C=CC(=O)N1c1ccc(N2C(=O)C=CC2=O)cc1`, the growth in test [1] is 91.4%; in test [2] it was 95.6%; in test [4] it was 101%; in test [5] it was 112%; in test [6], 103%; in [7] (10 µM) it was 96.5%. The growth in [8] is 85%; in test [9], 135%; in [10], 108%; in test [11] it was 90.8%; in test [12] it was 102%; in test [13], 76.7%. Besides, the growth is 92% in [14] (10 µM), 92.2% in test [15], 69.9% in test [16] and 149% in test [17].
